Measurements reported in PubChem BioAssay AID1851 (National Center for Advancing Translational Sciences (NCATS), 2009).
Out of some 16,000 compounds screened, about 5,100 (32%) were called active. About 25% were inconclusive and are not listed. The list shows a part of the results. Unmarked numbers belong to inactive results. Calls follow the shape of the dose curve; as a rule, active = well fitted curve in the direction sought with a large enough effect; inconclusive = small, poorly fitted or top-dose-only effect, or effect the other way; inactive = no such curve, though single readings can be large or run the other way.

biological target: Cytochrome P450 3A4 (Homo sapiens) (UniProt P08684); assay: Cytochrome panel assay with activity outcomes; settings: recombinant CYP, pro-luciferin dealkylation, luminescence, p450-cyp3a4; series mostly up to 57.1 µM; activity, negative = inhibition: at the top concentration
Sequence (P08684 whole entry, looked up): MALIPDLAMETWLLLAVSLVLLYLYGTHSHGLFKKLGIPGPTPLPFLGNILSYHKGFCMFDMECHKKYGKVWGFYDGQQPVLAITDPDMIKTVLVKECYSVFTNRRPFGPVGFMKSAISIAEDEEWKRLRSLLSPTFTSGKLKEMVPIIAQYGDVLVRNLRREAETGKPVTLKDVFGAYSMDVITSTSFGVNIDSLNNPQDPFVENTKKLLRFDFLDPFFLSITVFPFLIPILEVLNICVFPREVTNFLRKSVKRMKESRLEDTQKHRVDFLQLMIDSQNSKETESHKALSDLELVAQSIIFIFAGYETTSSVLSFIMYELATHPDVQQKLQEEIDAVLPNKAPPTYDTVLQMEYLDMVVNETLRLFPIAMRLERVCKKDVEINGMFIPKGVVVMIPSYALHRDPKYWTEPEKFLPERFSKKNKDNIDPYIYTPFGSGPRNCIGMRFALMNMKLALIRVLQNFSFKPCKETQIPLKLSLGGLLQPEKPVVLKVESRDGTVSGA
% is scaled to controls: 0 for no effect and ±100 for the full control effect.

SMILES	activity, negative = inhibition	AC50
CS(=O)(=O)Nc1cccc(-c2nc(NCc3ccccc3)c3ccccc3n2)c1		3.16 µM (active)
CC(C)=CCC/C(C)=C/CO/N=C1/C[C@@H](O)[C@@H](O)[C@@H]2[C@@H]3C(=O)N(C(C)(C)C)C(=O)[C@H]3CC[C@@H]12	-26.7% [at 11.4 µM]	
NC(=S)Nc1ccc(Oc2ccc(NC(N)=S)cc2)cc1		4.47 µM (active)
COc1ccc([N+](=O)[O-])cc1NC(=S)NC(NC(=O)Cc1ccc(OC)c(OC)c1)C(Cl)(Cl)Cl (stereo unspecified)		1.58 µM (active)
Cc1sc2ccccc2[n+]1CCC(=O)O	-6.82% [at 11.4 µM]	
CCN1C(=O)[C@H]2[C@H]3[C@H](O)[C@H](O)C/C(=N/O[C@@H]4O[C@@H](COC(C)=O)[C@@H](OC(C)=O)[C@@H](OC(C)=O)[C@H]4OC(C)=O)[C@H]3CC[C@@H]2C1=O	-8.67% [at 11.4 µM]	
CC(C)[C@H](N)c1nnc(SC/C=C/c2ccccc2)o1		1.26 µM (active)
Cc1ccccc1-c1cncnc1N1CCN(C)CC1		1.58 µM (active)
CN1CCN(NC(=O)c2ccccc2F)CC1	4.34%	
C[C@H]1O[C@@H](CC(=O)O)Cc2c1c(O)c1c(O)cc(-c3cc(=O)c4c(=O)c5c(c(=O)c=4c3=O)C[C@H](CC(=O)O)O[C@@H]5C)c(O)c1c2O	-6.62% [at 11.4 µM]	
CCN(CC)CCOc1ccc(/C(=C(\Cl)c2ccccc2)c2ccccc2)cc1	-27.7% [at 25.6 µM]	
Cc1ccc(-n2nnnc2SCC(=O)NNC(=O)c2ccco2)c(C)c1		22.4 µM (active)
O=C(NCc1ccccc1Cl)c1cnccn1		1 µM (active)
CN(C)C(=O)c1ccc(-c2ccc3ncnc(NC4CCNCC4)c3c2)cc1	-8.67%	
CN(C)c1ncc2nc(-c3cc(F)cc(F)c3)c(=O)n(CCc3ccccc3)c2n1	-13%	
CC(C)(C)N1C(=O)[C@H]2[C@@H]3[C@H](O)C=CC(=O)[C@H]3CC[C@H]2C1=O	-16.6% [at 11.4 µM]	
Clc1ccc2c(c1)C(c1cccs1)=NNC(c1cccnc1)=N2		10 µM (active)
O=C(c1cnccn1)N1CCC2(CC1)CN(c1ccccc1)C2	21%	
COc1ccc(/C=N/Nc2snc(SC)c2C#N)cc1OC		8.91 µM (active)
O=C(NCc1cccs1)C1CCN(S(=O)(=O)c2cccc3nsnc23)CC1		12.6 µM (active)
CC(CO)(CO)Nc1ncnc2ccccc12	4.84% [at 11.4 µM]	
COC(=O)C(NC(=O)c1ccc(Cl)cc1)(Nc1nc(C)cs1)C(F)(F)F (stereo unspecified)		14.1 µM (active)
O=C(O)CCc1ccc(-c2ccc(Cl)cc2)n1CCC(=O)O	-1.68%	

SMILES	activity, negative = inhibition	AC50
OCCCNc1ncnc2[nH]ncc12	-20.7% [at 11.4 µM]	
CON1C(=O)C(=O)N(OC)C2CCCCC21 (stereo unspecified)	2.41%	
Brc1ccc2ncnc(Nc3cccc4ccccc34)c2c1	20.8% [at 2.29 µM]	
O=c1[nH][nH]c(C(F)(F)F)c1C=Nc1ccccc1	-5.01%	
CCCCNC(=O)C1C2C=CC3(CN(Cc4ccccc4Cl)C(=O)C13)O2 (stereo unspecified)		3.98 µM (active)
O[C@H](CN1CCN(c2cccc(Cl)c2)CC1)C(c1ccccc1)c1ccccc1	-19.9%	
CCOC(=O)c1cnn(-c2nc(-c3cccc(F)c3)cs2)c1C(F)(F)F	29.3%	
CSc1nc(-c2ccc(C)cc2)[nH]c1S(=O)(=O)c1ccccc1		28.2 µM (active)
O=C(CSc1nc2nc(-c3cccs3)cc(C(F)(F)F)c2c(=O)[nH]1)NCc1ccco1		14.1 µM (active)
COc1ccccc1CNc1nc(-c2c(C)noc2C)nc2ccccc12		10 µM (active)
NC(N)=NNC(=O)C(=O)O	-1.33% [at 11.4 µM]	
CN=C(N)/N=C(\N)Nc1cc2ccccc2c2ccccc12	-14.5% [at 11.4 µM]	
O=[N+]([O-])c1ccc(N/N=C\c2cccn2-c2ccccc2)nc1	0.811% [at 2.29 µM]	
CCN(CC)S(=O)(=O)c1cccc2c(N(C)C)cccc12		inactive
COc1ccc(C(=S)Nc2ccccc2)cc1		31.6 µM (active)
CCCC(=O)n1nc(-c2cccnc2)nc1N	0.62% [at 2.29 µM]	
CC(C)CO/N=C1/C[C@@H](O)[C@@H](O)[C@@H]2[C@H]3C(=O)N(c4ccc(F)cc4F)C(=O)[C@@H]3CC[C@H]12	-8.15% [at 11.4 µM]	
CC1(C)OC(C(N)=O)C(C(N)=O)O1 (stereo unspecified)	2.95%	
CC(=O)OC[C@@H]1O[C@@H](O/N=C2/C[C@@H](O)[C@@H](O)[C@@H]3[C@@H]4C(=O)N(Cc5ccccc5)C(=O)[C@H]4CC[C@@H]23)[C@H](OC(C)=O)[C@H](OC(C)=O)[C@@H]1OC(C)=O	-27.9% [at 11.4 µM]	
Cc1nnc(C)n1/N=C/c1cccs1	-16.5%	
CCOC(=O)CCN1C(=O)[C@H]2[C@H]3[C@H](O)[C@H](O)C/C(=N/OCC(C)C)[C@@H]3CC[C@@H]2C1=O	-27.7% [at 11.4 µM]	
CCOC(=O)C(NC(C)=O)C(OC(C)=O)c1cccc(N(CCO)CCO)c1 (stereo unspecified)	-20.2%	
COC(=O)c1ccc(C(=O)OC)c(NC(=O)CSCc2ccc(Br)cc2)c1		12.6 µM (active)
